Assay outcomes (PubChem)
VACV Venus inh: qHTS for Stage-Specific Inhibitors of Vaccinia Orthopoxvirus: Venus Reporter Primary qHTS | Vaccinia virus Venus reporter expression, fluorescence | Potency, µM (top dose mostly 36.5 µM), most hits filed as inhibitors | 0.46% of 330,000 active | AID 720580, 2013; calls by dose curve; tested in A549 cells; also: nearly all actives have a fitted effect of over 30% in size
Lassa entry inh: qHTS for Inhibitors of binding or entry into cells for Lassa Virus. Lassa virus pseudotype entry inhibition, cell reporter. Potency, µM (series often up to 37.9 µM), usual class: inhibitors. 1.2% of 300,000 active; calls by dose curve; tested in HEK293 cells; also: nearly all actives have a fitted effect of over 50% in size
FMDV inh: High Throughput Screening for Foot and Mouth Disease Virus Antivirals; FMDV antiviral cell-based qHTS; Potency, µM (doses to about 57.9 µM), hits mostly inhibitors; 1.2% of 410,000 active; AID 1159524, 2015; calls by dose curve; tested in HEK293T cells; also: read-out not given here; nearly all actives have a fitted effect of over 45% in size
MARV entry inh: qHTS for inhibitors of binding or entry into cells for Marburg Virus | Marburg virus pseudotyped entry inhibition, cell reporter | Potency, µM (top dose mostly 37.8 µM), hits mostly inhibitors | 1.8% of 300,000 active | AID 540276, 2011; calls by dose curve; tested in HEK293 cells
VACV mCherry inh: qHTS for Stage-Specific Inhibitors of Vaccinia Orthopoxvirus: mCherry Reporter Primary qHTS. 0.63% of 310,000 active. Potency, µM (titrated, usually from 36.5 µM), usual class: inhibitors. AID 720579, 2013. Vaccinia virus mCherry reporter infection, fluorescence; calls by dose curve; tested in A549 cells; also: nearly all actives have a fitted effect of over 35% in size
HCV inhibitor: qHTS Assay for Inhibitors of Hepatitis C Virus (HCV) | Huh7.5.1 HCVcc-Cre infection, luciferase reporter, 44 h | Potency, µM (doses to about 41.8 µM), most hits filed as inhibitors | 3.4% of 340,000 active | AID 651820, 2012; active = well fitted inhibition curve with a large enough effect; inconclusive = small, poorly fitted or top-dose-only effect, or another doubt; inactive = no such curve, though single readings can be large or run the other way
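HCVcc-Cre virus at an moi near 0.5 was added right after compound to cells cultured 4 h from seeding (1,000 cells/well). Luciferase activity was determined 44 h later, 15 min after substrate addition at RT.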
A number is an active result; – = inactive; ? = inconclusive; · = no result shown; ! = repeats disagree; [ ] = remark or other dose. The list is not random: actives were taken first. Their share in the collection is about 5.3%.

SMILES	VACV Venus inh	Lassa entry inh	FMDV inh	MARV entry inh	VACV mCherry inh	HCV inhibitor
O=C(NC1CCN(Cc2ccccc2)CC1)c1cccc(NS(=O)(=O)c2ccc(Br)cc2)c1	·	·	?	·	·	11.2µM
Cc1c(C)c2c(c(C)c1O)CC[C@@](C)(CCC[C@H](C)CCC[C@H](C)CCCC(C)C)O2	–	·	–	·	–	–
CC=CC(C)=CC(C)C(=O)CC(O)CC1CC(=O)NC(=O)C1 (centres undefined)	?	·	–	·	?	·
COC(=O)COc1cccc(-n2cnnn2)c1	·	–	–	–	·	–
CCCCNc1c(-c2ccc(SC(C)CC)cc2)nc2ccccn12 (centres undefined)	?	·	?	·	–	22µM
COc1cccc(OC)c1OCCNC(C)(C)C	–	–	–	–	·	–
CCN(CC)c1ccc(/C=N/NC(=O)CCC(=O)NCc2ccccc2)c(O)c1	?	?	–	?	10µM	?
O=C(CCCN1CC=C(N2C(=O)N=C3C=CC=CC32)CC1)c1ccc(F)cc1 (centres undefined)	·	·	·	–	·	·
C=COC[C@H]1CN2[C@@H](CC[C@@H](C)[C@@H]2c2ccc(Br)cc2)C(=O)O1	·	·	·	–	·	·
CCCc1cc(=O)[nH]c(SCC(=O)c2[nH]c(C)c(C(=O)OCC)c2C)n1	–	–	–	–	–	11µM
CCOC(=O)C1(Cc2cccc(OC)c2)CCN(CC=C(C)C)CC1	·	·	–	·	·	–
Cc1ccc(C2=NN(S(=O)(=O)c3ccccc3)C(c3ccco3)C2)cc1 (centres undefined)	·	·	–	·	·	13µM
COc1ccc(CCN2C(=O)CSC2=Nc2ccc(C(C)C)cc2)cc1OC	–	1.4µM	20µM	?	–	–
Cc1cc(-c2nc(-c3ccc(C(C)(C)C)cc3)no2)no1	·	·	–	·	·	?
Cc1cc(C)c(CSc2ncc(-c3ccc([N+](=O)[O-])cc3)[nH]2)c(C)c1	–	–	–	?	–	11µM
CCOC(=O)c1cnc2c(C)cccc2c1NCc1ccco1	–	–	·	–	–	11.2µM
Cc1cc([N+](=O)[O-])c2ccccc2[n+]1[O-]	·	·	?	·	·	11µM
COc1ccc(Cc2nccc3cc(OC)c(OC)cc23)cc1OC	?	?	17.8µM	?	?	3.16µM!
CC(C)CC(N)c1csc(Nc2cnccn2)n1 (centres undefined)	10µM	·	–	·	11µM	·
CCCn1c(SCC(=O)Nc2ccccc2N2CCCCC2)nc2c1c(=O)n(C)c(=O)n2C	–	?	·	?	–	10µM!
Cn1c(=NC(=O)CCl)sc2ccccc21	–	?	?	?	?	2µM
CNC(=O)CSc1nnc(-c2ccccc2)n1C	–	·	251µM	·	–	–
COCCCn1c2nc3ccccc3nc2c2c(=O)n(-c3ccccc3OC)cnc21	–	–	–	–	·	–
CCOc1cccc(C2c3[nH]c4ccccc4c3CCN2C(=O)CCc2ccccc2)c1 (centres undefined)	–	?	–	·	–	·
COc1cc(/C=N/NC(=O)Cc2ccccc2)ccc1Oc1ccc([N+](=O)[O-])cc1[N+](=O)[O-]	·	–	–	–	·	14µM
SMILES	VACV Venus inh	Lassa entry inh	FMDV inh	MARV entry inh	VACV mCherry inh	HCV inhibitor
COc1ccc(N/C(=N/c2nc(C)cc(C)n2)NC(=O)C(C)C)cc1OC	·	·	·	–	·	·
CC(=O)c1ccc(NC(=O)Nc2ccc([N+](=O)[O-])cc2)cc1	–	–	–	?	–	–
Cc1ccc(C(C)C)c(OCc2ccc(C(=O)N/N=C/c3cccc(O)c3O)cc2)c1	?	11.6µM	?	7.31µM	10µM	22.4µM
O=C(Nc1nc2ccc(F)cc2s1)c1nc(S(=O)(=O)Cc2ccccc2)ncc1Cl	–	4.47µM	28.2µM	–	–	·
N#C/C(=C/N1CCOCC1)c1ccccc1	–	–	–	?	·	3.16µM
CC(O)CNc1nc2c(c(=O)n(C)c(=O)n2C)n1Cc1cccc(Br)c1 (centres undefined)	–	?	·	?	–	11µM
ClCCNc1nc2ccc(Cl)cc2[nH]1	·	?	–	–	·	–
CN(C)CCC(O)(c1ccccc1)c1ccccc1	–	–	·	?	–	–
O=C(Nc1ccc(Oc2cccnc2)cc1)C1CCN(Cc2ccccc2F)CC1	–	–	?	–	–	?
COc1ccccc1C1=NNC(=Nc2cccc(S(=O)(=O)N(C)C)c2)SC1	–	?	?	7.1µM	?	13µM
CCOC(=O)Cc1c(-c2cccc(Br)c2)nc2c3ccccc3ccn12	–	·	–	·	–	·
O=C(Nc1ccc(Oc2ccc(NC(=O)Nc3ccc([N+](=O)[O-])cc3)cc2)cc1)Nc1ccc([N+](=O)[O-])cc1	–	–	?	–	?	5.62µM
CCc1nnc(NC(=O)CSc2nc3c([nH]c4ccccc43)c(=O)n2-c2ccc(Cl)cc2)s1	–	7.9µM	–	·	–	·
CCCSc1nc2sc3c(c2c(=O)n1Cc1ccccc1)CC(C)(CC)OC3 (centres undefined)	–	?	–	·	–	·
Cc1ccc(S(=O)(=O)N2CCOCC2)cc1NC(=O)COc1ccc(C(=O)c2ccccc2)cc1	·	·	20µM	·	·	10µM
CCCC[C@@H]1C[C@H]1C(=O)Nc1ccc(OC)c(OC)c1	·	·	·	–	·	·
N#CC(=Cc1ccc(-c2ccccc2)cc1)C(=O)c1ccccc1	–	·	–	·	–	·
COC(=O)[C@@H]1CCCN1C(=O)c1cc(NC(=O)c2ccccc2)cc2ncn(C3CCCC3)c12	–	·	–	·	–	·
CC(C)CNc1nc2c(c(=O)n(C)c(=O)n2C)n1Cc1cccc(Br)c1	–	–	?	–	·	–
O=C(COC(=O)C12CC3CC(CC(Br)(C3)C1)C2)NCc1ccco1	–	·	·	·	–	·
CCOC(=O)c1c(C)[nH]c(C(=O)C(C)Sc2ccc(Cl)cc2)c1C (centres undefined)	7.1µM	?	–	?	–[1.46 µM]	?
COc1cc(/C=C2\SC(=S)N(CCC(=O)Nc3ccccc3)C2=O)cc(OC)c1OC	–	–	–	?	–	–
COc1ccc(C)cc1NC(=O)CSc1nnc(-c2ccco2)n1N	·	–	–	–	·	–
CNc1ccccc1C(C)(C)c1cc(-c2cccc([N+](=O)[O-])c2)no1	–	?	–	4.5µM	?	–
CCC(=O)Nc1ccc(C(=O)OCc2ccccc2)cc1	–	–	–	?	–	–
CN(C)c1ccc(/C=C/c2cc(Cl)nc3ccccc23)cc1	–	·	·	·	–	·
